This is one part of a sample in which hits are shown more often than they occur.
Pin1 inh: qHTS Assay to Find Inhibitors of Pin1; Potency, µM (top dose mostly 115 µM), for inactives: at the top dose activity, negative = inhibition, actives largely listed as inhibitors; Pin1 FP peptide displacement, HiFluor488, 10 min; actives 0.009% (n = 390,000); AID 504891, 2011; Peptidyl-prolyl cis-trans isomerase NIMA-interacting 1 (Homo sapiens), Q13526; active means well fitted inhibition curve with a large enough effect in the polarisation, with a control signal flat, not every such curve was filed as active; inconclusive means small, poorly fitted or top-dose-only effect, or effect the other way, or a change in a side signal; inactive means no such curve, though single readings can be large or run the other way; the % refers to the polarisation; further: potency means the concentration at half of the fitted maximal effect; on the % scale 0 is the no-effect control and ±100 the full control effect
Target sequence (Q13526 whole entry, looked up): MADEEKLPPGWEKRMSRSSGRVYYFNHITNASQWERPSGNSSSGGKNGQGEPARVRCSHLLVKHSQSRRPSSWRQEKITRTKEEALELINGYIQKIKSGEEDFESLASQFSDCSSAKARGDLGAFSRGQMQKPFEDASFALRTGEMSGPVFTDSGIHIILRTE
Tb PGK inh: qHTS Assay to Find Inhibitors of Phosphoglycerate Kinase; Phosphoglycerate kinase, glycosomal (Trypanosoma brucei brucei), P07378; PGK/GAPDH coupled, Kinase-Glo luminescence, 60 min; Potency, µM (titrated, usually from 57.5 µM), for the others: at the highest dose activity change, negative = inhibition, most hits filed as inhibitors; actives 0.043% (n = 380,000); AID 602233, 2012; further: potency means the concentration at half of the fitted maximal effect; on the % scale 0 is the no-effect control and ±100 the full control effect; nearly all actives have a fitted effect of over 60% in size
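Recombinant glycosomal PGK reaction used 1,3-bisphosphoglycerate generated in-well by GAPDH (100nM final) in 100mM TEA pH 7.6, 5mM MgCl2, 0.01% Tween-20. After 60 minutes at room temperature, ATP was read by Kinase-Glo Plus luminescence end-point.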
Tb PFK inh-1: qHTS Assay to Find Inhibitors of T. brucei phosphofructokinase | T. brucei PFK, ADP-Glo luminescence | ATP-dependent 6-phosphofructokinase (Trypanosoma brucei brucei), O15648 | Potency, µM (top dose mostly 57.5 µM), inactives show at the highest dose activity, negative = inhibition, hits mostly inhibitors | actives 0.17% (n = 330,000);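 further: potency means the concentration at half of the fitted maximal effect; 0% = uninhibited 1x PFK enzyme wells and -100% = no-enzyme wells; nearly all actives have a fitted effect of over 60% in size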
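Luminescent ADP detection (ADP-Glo, two-step: ATP depletion then ADP-to-ATP conversion for luciferase) reported PFK activity after 45 min room-temperature reaction of 1.25 nM enzyme with 0.5 mM F6P and 0.1 mM ATP at pH 8.0.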
PI4K2A block: qHTS for small molecular inhibitors of PI4K2A. Phosphatidylinositol 4-kinase type 2-alpha (Homo sapiens), Q9BTU6. purified PI4K2A, ADP-Glo luminescence, 1 h; stronger effect = lower value. activity change, negative = inhibition, % at 76.9 µM. actives 0.13% (n = 420,000). AID 1346378, 2018; in the data active means activity change below about -50%; inconclusive means mostly about -30% to -49%;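 further: -100% = wells without enzyme as full effect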
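PI4K2A activity was measured by ADP-Glo luminescence: enzyme (4 ug/mL stock) and phosphatidylinositol (1.2 mM stock) in Tris pH 7.5/MgCl2/EGTA/Triton X-100 buffer were reacted with ATP (300 microM stock) for one hour at ambient temperature.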
PI5P4Ka inh: qHTS for Inhibitors of phosphatidylinositol 5-phosphate 4-kinase (PI5P4K); PI5P4Kalpha enzyme, ADP-Glo luminescence, 60 min; stronger effect = lower value; max response, %; actives 1.2% (n = 330,000); AID 652105, 2013; active means max response of -50% or lower; inconclusive means between -30% and -50%; inactive means -30% or higher; further: value at the top dose of about 77 µM; on the % scale 0 is the no-effect control and ±100 the full control effect
Target sequence (P48426 whole entry, looked up): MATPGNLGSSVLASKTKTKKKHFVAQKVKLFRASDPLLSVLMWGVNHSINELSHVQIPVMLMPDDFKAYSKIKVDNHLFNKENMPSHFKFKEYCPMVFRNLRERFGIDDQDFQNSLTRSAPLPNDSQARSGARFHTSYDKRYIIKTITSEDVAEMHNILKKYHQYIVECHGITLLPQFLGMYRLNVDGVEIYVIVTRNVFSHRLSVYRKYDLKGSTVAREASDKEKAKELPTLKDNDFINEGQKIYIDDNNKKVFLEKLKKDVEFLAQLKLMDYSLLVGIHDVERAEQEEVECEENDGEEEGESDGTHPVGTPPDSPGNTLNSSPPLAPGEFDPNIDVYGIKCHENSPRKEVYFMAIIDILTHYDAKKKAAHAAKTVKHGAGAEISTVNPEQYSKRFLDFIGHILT
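ADP-Glo luminescence end-point after a 60 min room-temperature kinase reaction. PI5P4Kalpha and substrate in HEPES pH 7.4 buffer with EGTA, 0.1% CHAPS and 5% DMSO; ATP at 5 microM final.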
TbPFK ATP: Tb PFK orthogonal confirmatory assay using ATP depletion (Kinase-Glo Plus) as an alternative measure of Tb PFK activity: Hit Validation; shares compounds with Tb PFK inh-1; AID 504636, 2011; actives 47% (n = 1,100); Tb PFK enzyme, ATP depletion, Kinase-Glo Plus luminescence; Potency, µM (doses to about 57.5 µM), without a hit: at the highest dose inhibition; calls by dose curve; further: potency means the concentration at half of the fitted maximal effect; nearly all actives have a fitted effect of over 60% in size
Tb PFK inh-2: Inhibitors of T. brucei phosphofructokinase: Hit Validation; shares compounds with Tb PFK inh-1; purified T. brucei PFK, ADP-Glo luminescence, 45 min; Potency, µM (series often up to 57.5 µM), for inactives: at the highest dose activity change, negative = inhibition, hits mostly inhibitors; actives 41% (n = 1,100); AID 504637, 2011;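 further: potency means the concentration at half of the fitted maximal effect; plate controls were full PFK enzyme control for no effect and no enzyme control for full effect; nearly all actives have a fitted effect of over 60% in size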
Starred values were filed as active, the others as inactive; i = inactive; u = inconclusive; x = not tested or not shown; [ ] = another dose, or the depositor's remark. Unless noted, the call rests on the fitted dose curve; in most records, active means well fitted curve in the direction sought with a large enough effect; inconclusive means small, poorly fitted or top-dose-only effect, or another doubt; inactive means no such curve, though single readings can be large; an effect the other way counts as inactive or inconclusive.

SMILES | Pin1 inh | Tb PGK inh | Tb PFK inh-1 | PI4K2A block | PI5P4Ka inh | TbPFK ATP | Tb PFK inh-2
Cc1nc2cc(NC(=O)COc3ccc(C#N)cc3)ccc2n1-c1ccccc1 | -5% | 6% | 21µM* | 8 | 1 | u | u
C=CCNc1oc(-c2cccc(Cl)c2)nc1C#N | 2% | 0% | 27µM* | 7 | x | 17µM* | 30µM*
COc1cc(OC)cc(C(=O)OCC(=O)NCc2ccco2)c1 | u | -15% | 15µM* | -10 | -6 | u | u
NCc1ccccc1COc1ccccc1 | 3% | i | 24µM* | -2 | 2 | u | u
CC(=O)Nc1ccc(S(=O)(=O)NC(CSc2ccc(C(=O)O)cc2[N+](=O)[O-])C(=O)O)cc1 (stereo not drawn) | u | -6% | u | 3 | -5 | -26% | u
CC(=O)N1c2ccccc2C(c2ccccc2)=NCC1C(=O)NC1CCCCC1 (stereo not drawn) | x | x | x | -2 | x | x | x
O=C(Cc1c(-c2ccccc2)nc2ccc(Br)cn12)N1CCCC1 | x | x | x | -4 | -5 | x | x
C=CCSc1nc2sc3c(c2c(=O)n1CC)CCc1ccccc1-3 | 0% | -8% | 13µM* | -1 | x | 6.7µM* | 11µM*
Cc1ccccc1-n1sc2cc(F)ccc2c1=O | -8% | -4% | 2.7µM* | 6 | -88* | u | 11µM*
O=C(O)C1OC(Oc2cc3oc(-c4ccccc4)cc(=O)c3c(O)c2O)C(O)C(O)C1O (stereo not drawn) | u | -1% | 6.7µM* | -5 | -20 | u | 9.5µM*
Cc1ccnc(NS(=O)(=O)c2ccc(NC(=O)Cc3ccc(Br)cc3)cc2)n1 | 1% | 1% | u | 6 | -2 | 21µM* | u
Cc1cccc(NP2(=O)NCCCN2)c1 | 0% | i | x | -6 | -5 | x | x
CNc1cc(CSC)nc(SCc2ccc(Cl)c(Cl)c2)n1 | 30% | 6%[11.5 µM] | 21µM* | -2 | x | 5.4µM* | 8.5µM*
O=C(O)c1ccc(-n2cccc2/C=C2/NC(=O)N(c3ccccc3)C2=O)cc1 | -5% | u | u | -9 | u | u | 19µM*
Cc1ccc(NC(=O)CN2C(=O)CN=C(c3ccccc3)c3ccccc32)cc1Cl | 3% | i | x | 0 | x | x | x
COc1ccc(/C=C2/C(=O)NC(=O)N(c3ccc(C)c(C)c3)C2=O)cc1CN1C(=O)c2ccccc2C1=O | 15% | -7% | -17% | -18 | -66* | x | x
Cc1ccc(-n2sc3ccccc3c2=O)cc1S(=O)(=O)N1CCCCC1 | 38% | i | 13µM* | u | -111* | u | 6.7µM*
CCC12CN3CC(CC)(CN(C1)C3c1c(C)[nH]c(=O)[nH]c1=O)C2=O (stereo not drawn) | -3% | -6% | x | 4 | x | x | x
O=C(O)Cc1sc(-c2ccccc2Cl)nc1-c1ccccc1 | -5% | -7% | u | 2 | 6 | 0% | 12%
Cc1ccc(C(=O)NCC(=O)OCC(=O)Nc2ccc3[nH]c(=O)[nH]c3c2)cc1 | 1% | -9% | u | -1 | 5 | u | u
Cc1ccc(N2C(=O)NC(=O)/C(=C/C=C/c3ccco3)C2=O)cc1 | u | -10% | u | u | -24 | x | x
COc1cccc(NC(=O)CSC2=Nc3ccccc3C3=NC(CCC(=O)NCCc4ccccc4)C(=O)N23)c1 (stereo not drawn) | 21% | -5% | x | -3 | x | x | x
Nc1nc2ccccc2n1CCOc1ccc(F)cc1 | 7% | 2% | u | -2 | 0 | 13µM* | 21µM*
Nc1ccccc1C(=O)OCC(O)CO (stereo not drawn) | x | x | x | 1 | x | x | x
CN(C)c1ccc(C(=S)N2CCN(c3ccc([N+](=O)[O-])cc3)CC2)cc1 | 2% | 2% | 12µM* | -1 | -20 | 8.5µM* | 13µM*
SMILES | Pin1 inh | Tb PGK inh | Tb PFK inh-1 | PI4K2A block | PI5P4Ka inh | TbPFK ATP | Tb PFK inh-2
Cc1ccc(S(=O)(=O)CNC(=S)c2cccc(Cl)c2)cc1 | 18% | -8% | u | 42 | -12 | u | 30µM*
Cc1ccc(N(C)C(=O)Oc2cccc3cccnc23)cc1 | 0% | 0% | -11% | -2 | 1 | x | x
C/C=C/C=C/C(=O)N1CC2(CC(c3cccc(NC(=O)CCCCC)c3)=NO2)C[C@H]1C(N)=O (stereo partly drawn) | 5% | 2% | u | -14 | -76* | u | u
CCOc1ccc(NC(=O)c2c(C)nn(Cc3ccccc3)c2Cl)cc1 | -3% | i | 2% | 0 | 0 | x | x
Cc1noc(C)c1COc1ccc(C(=O)NNC(=O)c2ccccc2O)cc1 | 5% | i | 5.4µM* | 0 | 6 | 7% | 6%
Cc1nc2ccccc2c(=O)n1-c1ccccc1Cl | x | x | x | i | x | x | x
CC(=O)Nc1cccc(NC(=S)Nc2ccc(F)c(Cl)c2)c1 | -8% | -10% | 21µM* | 4 | -9 | u | u
COc1ccc2c3c1O[C@H]1[C@@H](O)C=C[C@H]4[C@@H](C2)N(C)CC[C@@]341 | x | x | x | i | x | x | x
Cc1ccc(CNC(=O)c2ccc(CSc3nc4ccncc4n3Cc3ccc(C)cc3)cc2)cc1 | 54% | i | x | -1 | x | x | x
Nc1nnc(Cc2cccc(Br)c2)s1 | -1% | -4% | u | 3 | 0 | 21µM* | 30µM*
CC(C(Sc1ccccc1N)c1ccccc1)[N+](=O)[O-] (stereo not drawn) | -6% | 6% | 24µM* | -15 | -30 | u | u
O=C(COc1ccccc1[N+](=O)[O-])N/N=C/c1ccc(O)c([N+](=O)[O-])c1 | u | -1% | u | 7 | u | -28% | u
CS(=O)(=O)N1CCN(Cc2ccc([N+](=O)[O-])cc2)CC1 | 3% | -2% | u | 3 | 1 | u | u
CCn1cc2nc(SCc3cc(C)ccc3C)n(Cc3ccc(OC)cc3)c(=O)c2n1 | u | -1% | x | -1 | x | x | x
O=C(NNC(=O)c1ccccc1Br)c1ccc2nc[nH]c2c1 | -7% | -8% | 21µM* | -3 | u | u | u
CSc1nc(=S)c2[nH]c(=S)[nH]c2[nH]1 | -21% | -8% | u | -6 | -87* | 5.4µM* | 19µM*
CCN(CCNc1ccc([N+](=O)[O-])c2cccnc12)S(=O)(=O)c1ccc(Cl)cc1 | -12% | 5% | -11% | -9 | -1 | x | x
COc1ccc(C2C3C=CC(C3)C2C(=O)O)cc1 (stereo not drawn) | x | 5% | x | -1 | 1 | x | x
CCc1ccc(N2C(=O)NC(=O)/C(=C\C=C\c3ccco3)C2=O)cc1 | u | -14% | u | u | u | u | u
O=c1[nH]sc2ccccc12 | 2% | -3% | 19µM* | -1 | -93* | 21µM* | 27µM*

Assay outcomes (PubChem)
